According to PubChem BioAssay AID1159580 (chemical genetic matrix, 2015):
Screen size: about 5,500 compounds; about 2,000 (36%) were called active. Roughly 18% stayed inconclusive and do not appear here. Cut-off read from the data, not from the text of the source: active = normalized growth mostly below about 0.91 (no sharp cut-off); inconclusive = no clear call, values can overlap the other calls; inactive = mostly above about 0.92. This is one part of the list.

Experiment: chemical genetic growth profiling, strain panel (AID 1159580);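 note: tested at 20 µM; growth read once vehicle control cultures reached saturation at 30 °C; 1 = growth at the plate median or of vehicle wells; lower values mean less growth of the strain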
Settings: S. cerevisiae deletion strains, growth OD

Measured: normalized growth

COc1ccc(-c2cc(=O)c3c(O)cc(O)c(-c4cc(-c5cc(=O)c6c(O)cc(O)cc6o5)ccc4OC)c3o2)cc1
inactive: locus YAL021C, strain ccr4, active compounds read low 1 | locus YAL026C, strain drs2, active compounds read low 1.01 | locus YAL030W, strain snc1, active compounds read low 0.997 | locus YBL061C, strain skt5, active compounds read low 1.01 | locus YBR009C, strain hhf1, active compounds read low 1.01 | locus YBR021W, strain FUR4, active compounds read low 1.03 | locus YBR023C, strain chs3, active compounds read low 1 | locus YBR171W, strain sec66, active compounds read low 1.02 | locus YBR229C, strain ROT2, active compounds read low 0.998 | locus YBR231C, strain swc5, active compounds read low 1.01 | locus YBR279W, strain paf1, active compounds read low 1.01 | locus YCL011C, strain gbp2, active compounds read low 1 | locus YCL016C, strain dcc1, active compounds read low 1 | locus YCL029C, strain bik1, active compounds read low 1.01 | locus YCL061C, strain MRC1, active compounds read low 1.01 | locus YCL069W, strain vba3, active compounds read low 1.01 | locus YCR088W, strain abp1, active compounds read low 1.02 | locus YDL005C, strain med2, active compounds read low 1.01 | locus YDL035C, strain GPR1, active compounds read low 1.03 | locus YDL040C, strain nat1, active compounds read low 1.01 | locus YDL074C, strain BRE1, active compounds read low 1.05 | locus YDL101C, strain DUN1, active compounds read low 1.01 | locus YDL185W, strain tfp1, active compounds read low 0.997 | locus YDL192W, strain arf1, active compounds read low 1 | locus YDR001C, strain nth1, active compounds read low 1.02 | locus YDR069C, strain doa4, active compounds read low 0.95 | locus YDR101C, strain arx1, active compounds read low 1.02 | locus YDR137W, strain rgp1, active compounds read low 0.997 | locus YDR159W, strain sac3, active compounds read low 1.03 | locus YDR162C, strain NBP2, active compounds read low 0.993 | locus YDR195W, strain ref2 0.993 | locus YDR297W, strain sur2, active compounds read low 0.998 | locus YDR318W, strain mcm21, active compounds read low 1 | locus YDR334W, strain swr1, active compounds read low 0.992 | locus YDR335W, strain msn5, active compounds read low 1.01 | locus YDR388W, active compounds read low 1 | locus YDR392W, strain spt3, active compounds read low 0.998 | locus YDR502C, strain sam2, active compounds read low 1.02 | locus YEL003W, strain gim4, active compounds read low 1 | locus YEL037C, strain rad23, active compounds read low 1.02 | locus YEL061C, strain CIN8 (second series), active compounds read low 1.01 | locus YEL061C, strain CIN8, active compounds read low 1.01 | locus YER015W, strain faa2, active compounds read low 1.01 | locus YER016W, strain bim1, active compounds read low 1.01 | locus YER110C, active compounds read low 1.02 | locus YER111C, strain swi4, active compounds read low 1.03 | locus YER155C, strain BEM2 (second series), active compounds read low 0.995 | locus YER155C, strain BEM2, active compounds read low 1.01 | locus YER167W, strain BCK2, active compounds read low 1.02 | locus YFR010W, strain ubp6, active compounds read low 0.965 | locus YGL078C, strain dbp3, active compounds read low 1.01 | locus YGL167C, strain pmr1, active compounds read low 1.01 | locus YGL173C, strain kem1, active compounds read low 1 | locus YGL227W, strain vid30, active compounds read low 1.02 | locus YGL240W, strain doc1, active compounds read low 1.02 | locus YGL248W, strain PDE1, active compounds read low 0.986 | locus YGL253W, strain hxk2, active compounds read low 1.01 | locus YGR078C, strain PAC10, active compounds read low 1.03 | locus YGR135W, strain pre9, active compounds read low 0.997 | locus YGR252W, strain gcn5, active compounds read low 0.995 | locus YHR013C, strain ard1, active compounds read low 0.993 | locus YHR027C, strain rpn1, active compounds read low 1.01 | locus YHR030C, strain SLT2, active compounds read low 1.02 | locus YHR079C, strain IRE1 (second series), active compounds read low 1.01 | locus YHR094C, strain hxt1, active compounds read low 1.01 | locus YHR129C, strain ARP1, active compounds read low 1.01 | locus YHR142W, strain chs7, active compounds read low 0.998 | locus YHR200W, strain rpn10, active compounds read low 1.01 | locus YIL066C, strain RNR3, active compounds read low 0.993 | locus YIL073C, strain SPO22, active compounds read low 1.03 | locus YIL125W, strain kgd1, active compounds read low 1.01 | locus YIR030C, strain dcg1, active compounds read low 1.01 | locus YJL092W, strain hpr5, active compounds read low 1.02 | locus YJL095W, strain BCK1 (second series), active compounds read low 1.01 | locus YJL095W, strain BCK1, active compounds read low 1.08 | locus YJL115W, strain asf1, active compounds read low 1.01 | locus YJL129C, strain trk1, active compounds read low 1.04 | locus YJL134W, strain LCB3, active compounds read low 1.02 | locus YJL154C, strain vps35, active compounds read low 1.01 | locus YJL164C, strain tpk1, active compounds read low 0.987 | locus YJL166W, strain qcr8, active compounds read low 0.997 | locus YJL168C, strain set2, active compounds read low 1.01 | locus YJL187C, strain SWE1 (second series), active compounds read low 0.993 | locus YJL187C, strain SWE1, active compounds read low 0.99 | locus YJR043C, strain POL32, active compounds read low 1.01 | locus YJR075W, strain HOC1, active compounds read low 1.04 | locus YKL009W, strain mrt4, active compounds read low 1.03 | locus YKL068W, active compounds read low 1.01 | locus YKL085W, strain MDH1 (second series), active compounds read low 1.06 | locus YKL085W, strain MDH1, active compounds read low 1.06 | locus YKL160W, strain elf1, active compounds read low 0.998 | locus YKR001C, strain vps1, active compounds read low 1.01 | locus YKR026C, strain gcn3, active compounds read low 0.998 | locus YKR091W, strain srl3, active compounds read low 1.01 | locus YLL001W, strain dnm1, active compounds read low 1.02 | locus YLL026W, active compounds read low 1.02 | locus YLL041C, strain sdh2, active compounds read low 0.995 | locus YLR027C, strain aat2, active compounds read low 1 | locus YLR039C, strain RIC1, active compounds read low 1.16 | locus YLR058C, strain SHM2, active compounds read low 1 | locus YLR102C, strain apc9, active compounds read low 1.01 | locus YLR221C, strain rsa3, active compounds read low 0.999 | locus YLR258W, strain gsy2, active compounds read low 1.01 | locus YLR262C, strain YPT6 (second series), active compounds read low 1.02 | locus YLR262C, strain YPT6, active compounds read low 1.24 | locus YLR268W, strain sec22, active compounds read low 0.985 | locus YLR320W, strain mms22, active compounds read low 1.01 | locus YLR330W, strain CHS5, active compounds read low 1.03 | locus YLR342W, strain FKS1 (second series), active compounds read low 1.02 | locus YLR342W, strain FKS1, active compounds read low 0.978 | locus YLR357W, strain rsc2, active compounds read low 0.973 | locus YLR370C, strain arc18, active compounds read low 0.997 | locus YLR371W, strain rom2, active compounds read low 1 | locus YLR384C, strain iki3, active compounds read low 1.02 | locus YLR418C, strain cdc73, active compounds read low 1.04 | locus YML016C, strain PPZ1, active compounds read low 0.999 | locus YML032C, strain rad52, active compounds read low 1.01 | locus YML120C, strain ndi1, active compounds read low 1.03 | locus YML124C, strain tub3, active compounds read low 1.01 | locus YMR058W, strain fet3, active compounds read low 0.99 | locus YMR078C, strain ctf18, active compounds read low 1.02 | locus YMR125W, strain sto1, active compounds read low 1.02 | locus YMR129W, active compounds read low 1.01 | locus YMR205C, strain PFK2, active compounds read low 1.02 | locus YMR223W, strain ubp8, active compounds read low 1.01 | locus YMR231W, strain pep5, active compounds read low 1 | locus YMR263W, strain SAP30, active compounds read low 1.03 | locus YMR307W, strain GAS1, active compounds read low 1.13 | locus YNL067W, strain RPL9B, active compounds read low 1.02 | locus YNL071W, strain lat1, active compounds read low 1.01 | locus YNL128W, strain TEP1, active compounds read low 1.03 | locus YNL153C, strain GIM3, active compounds read low 0.98 | locus YNL209W, strain ssb2, active compounds read low 1.01 | locus YNL233W, strain BNI4, active compounds read low 1.04 | locus YNL248C, strain rpa49, active compounds read low 1 | locus YNL250W, strain rad50, active compounds read low 1.01 | locus YNL271C, strain bni1, active compounds read low 1.01 | locus YNL298W, strain CLA4, active compounds read low 1.01 | locus YNL307C, strain MCK1, active compounds read low 1.02 | locus YNL322C, strain KRE1 (second series), active compounds read low 1.02 | locus YNL322C, strain KRE1, active compounds read low 1.01 | locus YNR049C, strain mso1, active compounds read low 1.01 | locus YNR052C, strain pop2, active compounds read low 1.01 | locus YOL006C, strain TOP1, active compounds read low 1.16 | locus YOL012C, strain htz1 0.762 | locus YOL147C, strain pex11, active compounds read low 1.02 | locus YOR001W, strain rrp6, active compounds read low 0.993 | locus YOR061W, strain CKA2, active compounds read low 1 | locus YOR069W, strain VPS5, active compounds read low 1.01 | locus YOR070C, strain gyp1, active compounds read low 1 | locus YOR080W, strain dia2, active compounds read low 1.02 | locus YOR083W, strain WHI5, active compounds read low 1 | locus YOR106W, strain vam3, active compounds read low 0.973 | locus YOR136W, strain idh2, active compounds read low 1.02 | locus YOR144C, strain elg1, active compounds read low 1.01 | locus YOR184W, strain ser1, active compounds read low 1.02 | locus YOR265W, strain rbl2, active compounds read low 1 | locus YOR270C, strain vph1, active compounds read low 0.998 | locus YOR290C, strain snf2, active compounds read low 0.981 | locus YOR316C, strain cot1, active compounds read low 1.01 | locus YPL051W, strain arl3, active compounds read low 0.968 | locus YPL078C, strain atp4, active compounds read low 1.01 | locus YPL106C, strain sse1, active compounds read low 0.983 | locus YPL240C, strain hsp82, active compounds read low 1 | locus YPR119W, strain clb2, active compounds read low 1.01 | locus YPR141C, strain kar3, active compounds read low 1.01 | locus YPR163C, strain tif3, active compounds read low 1.02 | locus YPR167C, strain met16, active compounds read low 1.01 | strain wtn01, active compounds read low 0.998
